Source: PubChem BioAssay (National Center for Advancing Translational Sciences (NCATS))
A selection: hits, their analogues and other compounds. The true share with any hit is near 12%.
CHX counter: counter-screen for Shiga toxin inhibitors: cycloheximide protein synthesis inhibition. 300,000 tested, 12% active. max response, %. cell reporter, cycloheximide protein synthesis inhibition counterscreen; in the data active means max response mostly above about 13%, no sharp cut-off; inactive means mostly below about 14%; further: read at 38.3 µM for the half of the compounds with a filed dose
Sm TGR block: inhibitors of Schistosoma mansoni thioredoxin glutathione reductase; Potency, µM (titrated, usually from 114 µM), usual class: inhibitors; 360,000 tested, 3% active; Q962Y6; purified TGR, DTNB reduction, TNB absorbance 405 nm; active means well fitted inhibition curve with a large enough effect; inconclusive means small, poorly fitted or top-dose-only effect; inactive means no such curve, though single readings can be large or run the other way; further: nearly all actives have a fitted effect of over 60% in size
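Kinetic colorimetric format: TGR-catalysed, NADPH-driven DTNB reduction monitored via TNB absorbance. Enzyme dispensed at 20 nM; compound exposure 15 min at room temperature before reaction start.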
FMDV antiviral: foot and mouth disease virus antiviral activity; Potency, µM (titrated, usually from 57.9 µM), hits mostly inhibitors; FMDV antiviral cell-based qHTS; 410,000 tested, 1.2% active; calls by dose curve; tested in HEK293T cells; further: read-out not given here; nearly all actives have a fitted effect of over 45% in size
Shiga inhibitor: blocks Shiga toxin action in Vero cells; 290,000 tested, 9.2% active; AID 2315; Vero cells, Shiga toxin protein synthesis inhibition reporter; inhibition, % at 38.7 µM; in the data active means inhibition mostly above about 28%, no sharp cut-off; inactive means mostly below about 43%
Hits are given with their value.

How did COc1ccc(-c2nc(SCC(=O)c3ccc(OC)c(Br)c3)n[nH]2)cc1 do in these assays?
Sm TGR block: inactive; FMDV antiviral: inactive

How did Cc1csc2nc(COC(=O)c3ccc(NC(=O)c4ccccc4Br)cc3)cc(=O)n12 do in these assays?
Sm TGR block: inactive; FMDV antiviral: inactive

Results for Cc1ccc(OCc2cc(C(=O)NC3CCOC3)no2)cc1C (stereo unspecified) ?
CHX counter: 20; Sm TGR block: inactive; FMDV antiviral: inactive; Shiga inhibitor: 25

How did Cc1cc(C(=O)Nc2ccccc2-c2nc(CNC(=O)c3cscn3)c(C)o2)c(C)o1 do in these assays?
FMDV antiviral: inactive

How did O=C(c1cc(F)cc(F)c1)N1CCC(c2nc(-c3ccc(S(=O)(=O)N4CCCC4)cc3)no2)CC1 do in these assays?
Sm TGR block: inactive; FMDV antiviral: inactive

What do the screens show for `CCN(C(=O)COC(=O)c1cnc(C)cn1)C1CCS(=O)(=O)C1` (stereo unspecified)?
Sm TGR block: inactive; FMDV antiviral: inactive

Results for CCOC(=O)c1cnc(SCCc2ccccc2)nc1N ?
CHX counter: 35; Sm TGR block: inactive; FMDV antiviral: inactive; Shiga inhibitor: 97

Results for Cc1cccc(NC(=O)C2CCN(S(=O)(=O)c3ccc4c(c3)CCCN4C(=O)C3CCC3)CC2)c1 ?
Sm TGR block: inactive; FMDV antiviral: inactive

What do the screens show for `O=[N+]([O-])c1nn(-c2ccc(Cl)cc2)n(O)c1=NCc1ccccc1Cl`?
CHX counter: 35; Sm TGR block: inactive; FMDV antiviral: inactive; Shiga inhibitor: 74

Results for Cc1ccc2nc(SCC(=O)N3CCC4(CC3)CC4C(=O)Nc3ccc(F)c(F)c3)[nH]c2c1 (stereo unspecified) ?
FMDV antiviral: inactive

Results for CSc1cccc(NC(=O)C2CCCN(C(=O)c3cnn(-c4ccc(F)cc4)c3-n3cccc3)C2)c1 (stereo unspecified) ?
Sm TGR block: inactive; FMDV antiviral: inconclusive

Results for CCC(C)(C)NC(=O)COc1ccc(OCc2ccccc2)cc1 ?
CHX counter: inactive; Sm TGR block: inactive; FMDV antiviral: inactive; Shiga inhibitor: inactive

How did Nc1ncnc2c1ncn2[C@@H]1O[C@H](C(=O)N2CCN(CC(=O)Nc3cccc4c3CNC4=O)CC2)[C@@H](O)[C@H]1O do in these assays?
CHX counter: inactive; Shiga inhibitor: inactive

How did CC(CC(=O)NCCc1ccc(F)cc1)c1ccccc1 (stereo unspecified) do in these assays?
CHX counter: 25; Sm TGR block: inactive; FMDV antiviral: inactive; Shiga inhibitor: inactive

Results for CC(C)c1ccc(N=C2N=C(N)c3ccccc32)cc1 ?
CHX counter: 80; Sm TGR block: inactive; FMDV antiviral: inactive; Shiga inhibitor: 118

What do the screens show for `Cc1ccc(C(=O)COC(=O)c2cn3ccccc3n2)cc1`?
CHX counter: 42; Sm TGR block: inactive; FMDV antiviral: inactive; Shiga inhibitor: inactive

What do the screens show for `OCc1cn(-c2ccccc2)nc1-c1ccc2c(c1)OCCO2`?
CHX counter: 45; Sm TGR block: inactive; FMDV antiviral: inactive; Shiga inhibitor: 101

Results for Nn1cnnc1SCC(=O)Nc1ccc2c(c1)OCCO2 ?
CHX counter: 11.6; Sm TGR block: inactive; Shiga inhibitor: inactive

Results for Cc1ccc(C(=O)N/N=C\c2ccc(Br)o2)o1 ?
CHX counter: inactive; Sm TGR block: inactive; Shiga inhibitor: inactive

What do the screens show for `O=C(COC(=O)c1cccnc1Cl)NCc1cccs1`?
CHX counter: 37.2; Sm TGR block: inactive; FMDV antiviral: inactive; Shiga inhibitor: inactive

How did Cc1ccc(-n2nnnc2C(Cl)c2nnnn2-c2ccc(C)cc2)cc1 do in these assays?
CHX counter: inactive; Sm TGR block: 25µM; FMDV antiviral: inactive; Shiga inhibitor: inactive

What do the screens show for `COc1cc(=O)n2c(c1C(=O)N(C)Cc1nonc1C)CCN(Cc1ccccc1F)CC2`?
FMDV antiviral: inactive

How did COC(=O)c1ccccc1NC(=O)C1CCCN(c2nnc(C)c3c(C)n(-c4ccccc4)nc23)C1 (stereo unspecified) do in these assays?
Sm TGR block: inactive; FMDV antiviral: inactive

How did COc1ccc(/C=C/c2ccc3cccc(O)c3n2)cc1Br do in these assays?
CHX counter: 48; Sm TGR block: inactive; FMDV antiviral: inactive; Shiga inhibitor: 115

What do the screens show for `O=C(NCCCN1CCN(c2ccccc2)CC1)c1ccc2nc(CCc3ccccc3)oc2c1`?
Sm TGR block: inactive; FMDV antiviral: inconclusive

What do the screens show for `CNC(=O)C1CCC(Cn2c(=O)c3sccc3n(CC(=O)Nc3cc(C)cc(C)c3)c2=O)CC1` (stereo unspecified)?
Sm TGR block: inactive; FMDV antiviral: inactive

Results for Brc1ccc(CSc2ncnc3nc[nH]c23)cc1 ?
CHX counter: 15.9; Sm TGR block: inactive; FMDV antiviral: inactive; Shiga inhibitor: inactive

How did CC(=O)OCCNc1cc(Sc2nc3ccccc3[nH]2)c2nonc2c1[N+](=O)[O-] do in these assays?
CHX counter: inactive; Sm TGR block: 0.316µM; FMDV antiviral: 35.5µM; Shiga inhibitor: inactive

How did S=C(NCc1cccs1)Nc1ccccc1Cl do in these assays?
CHX counter: 24; Sm TGR block: 11µM; FMDV antiviral: inactive; Shiga inhibitor: 44

How did COc1ccc(Cl)cc1NC(=O)c1c(NCc2sccc2C)sc2c1CCCC2 do in these assays?
CHX counter: inactive; Sm TGR block: inactive; FMDV antiviral: inactive; Shiga inhibitor: inactive

How did CCC1CN(C(=O)Nc2ccccc2C(F)(F)F)c2ccccc2O1 (stereo unspecified) do in these assays?
Sm TGR block: inactive; FMDV antiviral: inactive

Results for COc1ccc(C2CC(=O)c3c(O)cc(O)cc3O2)c(CC=C(C)C)c1OC (stereo unspecified) ?
FMDV antiviral: inactive

What do the screens show for `CCN(CC)CCN(Cc1cc2ccc(C)cc2[nH]c1=O)C(=O)Nc1ccc(Cl)cc1`?
CHX counter: 37.5; Sm TGR block: inactive; FMDV antiviral: inactive; Shiga inhibitor: 78.4

How did CCc1ccc(C(=O)Nc2ccc3nc(C)ccc3c2)cc1 do in these assays?
CHX counter: 31; Sm TGR block: inactive; FMDV antiviral: inactive; Shiga inhibitor: inactive

How did Cc1noc(NS(=O)(=O)c2ccc(N/C=C\C(=O)c3ccccc3)cc2)c1C do in these assays?
CHX counter: 46; Sm TGR block: inactive; FMDV antiviral: inactive; Shiga inhibitor: 118

How did CCN=C1S/C(=C\c2sccc2C)C(=O)N1CC do in these assays?
CHX counter: 19; Sm TGR block: inactive; FMDV antiviral: inactive; Shiga inhibitor: 31

Results for COc1cc(=O)n2c(c1C(=O)NCc1ccco1)CCN(C(=O)c1ccc(C)c(C)c1)CC2 ?
FMDV antiviral: inactive

Results for CCOC(=O)c1c(C)oc2nc(C)nc(N3CCN(c4ccccc4F)CC3)c12 ?
Sm TGR block: inactive; FMDV antiviral: inconclusive

What do the screens show for `Cc1cc(/C=C(\C#N)C(=O)Nc2ccccc2F)c(C)[nH]1`?
CHX counter: 46; Sm TGR block: inconclusive; FMDV antiviral: inactive; Shiga inhibitor: 64

What do the screens show for `Cc1[nH]c2ccccc2c1C(=O)C(=O)NC1CC(=O)N(c2ccccc2)C1` (stereo unspecified)?
Sm TGR block: inactive; FMDV antiviral: inactive

What do the screens show for `Nc1cc(C2CCCC2)nn1-c1ccccc1`?
CHX counter: 46; Sm TGR block: inactive; FMDV antiviral: inactive; Shiga inhibitor: 104

Results for O=C(O)C1CCC[C@@H]2[C@@H]3CC(CN12)[C@@H]1CCCCN1C3 (stereo partly specified) ?
FMDV antiviral: inactive
